# According to PubChem BioAssay:
# For part of these data: Measured potencies and affinities stand elsewhere. Active and inactive are the calls of the source.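 The calls were made as follows, unless noted: active = z-score of at least 1.8 in each of two replicates, scored against plate mean and spread of sample wells; inactive = the rest.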
# What was measured:
# [1] = polyglutamine-triggered caspase-3 activation inhibitors, cell-based (AID 1583); conditions: polyglutamine-induced caspase-3 activation, cell assay; stronger effect = higher value;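 tested at 10 µM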
# [2] = suppressors of polyQ aggregation in yeast, 75Q-TubU reporter (AID 1593); conditions: Yeast 75Q polyglutamine aggregation reporter
# [3] = rescue of polyQ-huntingtin neuronal dysfunction in worms, whole organism, C. elegans mechanosensory neurons, N-terminal huntingtin (AID 1599); conditions: touch response, stronger effect = higher value
# [4] = inhibitors of mitochondrial cytochrome c release, biochemical, purified mitochondria (AID 1603); conditions: stronger effect = lower value;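 also: mouse liver mitochondria challenged with calcium chloride; signal normalized to the plate average as 100%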
# [5] = inhibitors of polyQ protein aggregation (AID 1604); conditions: polyglutamine-induced protein aggregation inhibition assay; stronger effect = higher value; tested at 2.5 µM
# [6] = enhancers of glutamate uptake in motor neurons, MN-1 cell line (AID 1612); conditions: MN-1 motor neuron cells, stronger effect = higher value;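 also: tested at 1 µM final; 0% = mean of DMSO vehicle wells on each plate; positive means more glutamate uptake than control and negative means less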
# [7] = reducers of polyQ inclusions in PC12 cells, cell-based, NGF-treated PC12, GFPQ80 (AID 1614); conditions: PC12 NGF-treated GFP-polyQ80 inclusion reduction;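 also: lower means fewer inclusions and 0 means no inclusions at all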
# [8] = suppressors of polyglutamine aggregation in yeast, 75Q-TubH (AID 1616); conditions: S. cerevisiae 75Q-TubH polyglutamine aggregation suppression; stronger effect = higher value
# [9] = liver-stage malaria parasite growth inhibition, primary screen, cell-based, HepG2, luciferase luminescence, HepG2 viability (AID 624349; in the data active = parasite load remaining mostly below about 12%, no sharp cut-off; inactive = mostly above about 10%;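 also: 100% = mean of DMSO negative control wells on the same plate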); conditions: P. berghei liver stage in HepG2, luciferase luminescence, concentration not given here; parasite load remaining: stronger effect = lower value; viability: measured here: HepG2 viability without parasites
# [10] = viability rescue of complex I mutant cybrids, primary screen, cell-based, galactose medium, ATP luminescence (AID 1645843); conditions: complex I mutant cybrid cells, 72 h, stronger effect = higher value;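 also: positive z means more ATP and so rescue of galactose-driven cybrid death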
compound,measurement,setting,value
NCC1OC(OC2C(N)CC(N)C(OC3OC(CO)C(O)C(N)C3O)C2O)C(N)C(O)C1O (stereo not drawn),inhibition,[1],27.6%
same,score,[2],0.94
same,rescue above control,[3],-18
same,cytochrome c release ratio,[4],4.45
same,inhibition of aggregation,[5],8.33%
same,glutamate uptake change,[6],-14.8%
same,inclusion score,[7],2
same,aggregation suppression score,[8],1.28
CC12CC[C@@H]3c4ccc(O)cc4CCC3[C@@H]1CCC2=O (stereo partly drawn),inhibition,[1],-0.88%
same,score,[2],0.11
same,rescue above control,[3],10.3
same,cytochrome c release ratio,[4],0.91
same,inhibition of aggregation,[5],62%
same,glutamate uptake change,[6],-29%
same,inclusion score,[7],2
same,aggregation suppression score,[8],0.566
NC[C@@H]1O[C@H](O[C@H]2[C@@H](O)[C@H](O[C@@H]3[C@@H](O)[C@H](N)C[C@H](N)[C@H]3O[C@@H]3O[C@H](CO)[C@@H](O)C[C@H]3N)O[C@@H]2CO)[C@H](N)[C@@H](O)[C@@H]1O[C@H]1O[C@H](CO)[C@@H](O)[C@H](O)[C@@H]1O,inhibition,[1],-3.41%
same,score,[2],1.7
same,rescue above control,[3],7.71
same,cytochrome c release ratio,[4],0.95
same,inhibition of aggregation,[5],11.6%
same,glutamate uptake change,[6],1.1%
same,inclusion score,[7],2
same,aggregation suppression score,[8],1.86
CC(C)CC1NC(=O)CNC1=O (stereo not drawn),inhibition,[1],8.98%
same,score,[2],1.33
same,rescue above control,[3],-6.28
same,cytochrome c release ratio,[4],1.01
same,inhibition of aggregation,[5],-30.2%
same,glutamate uptake change,[6],-1.97%
same,inclusion score,[7],2
same,aggregation suppression score,[8],0.832
CC(=O)[C@H]1CCC2C3CC=C4C[C@@H](O)CC[C@]4(C)C3CC[C@@]21C (stereo partly drawn),inhibition,[1],19.7%
same,score,[2],0.01
same,rescue above control,[3],-2.78
same,cytochrome c release ratio,[4],1.03
same,inhibition of aggregation,[5],66.7%
same,glutamate uptake change,[6],-1.9%
same,inclusion score,[7],2
same,aggregation suppression score,[8],0.0851
same,parasite load remaining,[9],85.1% (inactive)
same,viability,[9],69.9%
NCC1CCC(N)C(OC2C(N)CC(N)C(OC3OC(CO)C(O)C(N)C3O)C2O)O1 (stereo not drawn),inhibition,[1],-33.2%
same,score,[2],0.99
same,rescue above control,[3],-7.39
same,cytochrome c release ratio,[4],0.86
same,inhibition of aggregation,[5],4.76%
same,glutamate uptake change,[6],14.5%
same,inclusion score,[7],1.5
same,aggregation suppression score,[8],1.46
CC(N)C(O)c1cccc(O)c1 (stereo not drawn),inhibition,[1],-31.9%
same,score,[2],1.32
same,rescue above control,[3],2.5
same,cytochrome c release ratio,[4],0.89
same,inhibition of aggregation,[5],91.7%
same,glutamate uptake change,[6],-5.75%
same,inclusion score,[7],2
same,aggregation suppression score,[8],1.46
same,parasite load remaining,[9],141% (inactive)
same,viability,[9],88.5%
CO/N=C(\C(=O)NC1C(=O)N2C(C(=O)O)=C(CSc3nc(=O)c(O)nn3C)CS[C@H]12)c1csc(N)n1 (stereo partly drawn),inhibition,[1],3.84%
same,score,[2],1.38
same,rescue above control,[3],-0.56
same,cytochrome c release ratio,[4],1.14
same,inhibition of aggregation,[5],62.1%
same,glutamate uptake change,[6],15.4%
same,inclusion score,[7],2
same,aggregation suppression score,[8],1.05
C[C@@H]1CC2C3C[C@H](F)C4=CC(=O)C=CC4(C)C3(F)[C@@H](O)CC2(C)C1C(=O)COC(=O)C(C)(C)C (stereo partly drawn),inhibition,[1],26.8%
same,score,[2],0.1
same,rescue above control,[3],-3.49
same,cytochrome c release ratio,[4],1.09
same,inhibition of aggregation,[5],38%
same,glutamate uptake change,[6],10.9%
same,inclusion score,[7],2
same,aggregation suppression score,[8],0.899
COCc1cn(CC2CCN(C(=O)CC3CCCCCC3)CC2)nn1,z-score,[10],-0.465 (inactive)
Cc1ccc2c(C(=O)N3CCN(C)C(=O)C3C)cc(-c3cnn(C(C)C)c3)nc2c1 (stereo not drawn),z-score,[10],-0.56 (inactive)
O=c1c2c3c(sc2ncn1CCF)CCCCC3,z-score,[10],-0.535 (inactive)
COc1cccc(-n2cc(-c3ccnc(N4CCCN(C(C)=O)CC4)n3)cn2)c1,z-score,[10],-1.14 (inactive)
CC1CCCCN1Cc1ccc(-c2nc(CCn3cccn3)cc(=O)[nH]2)cc1 (stereo not drawn),z-score,[10],-0.245 (inactive)
O=C(c1cn2cccnc2n1)N1CCCC(Cn2cc(C3CCCC3)nn2)C1 (stereo not drawn),z-score,[10],-0.49 (inactive)
CCCn1cnc(NC(=O)NC2CCN(Cc3ccccc3)CC2)n1,z-score,[10],0.58 (inactive)
Cc1nn(C)c(C)c1-c1ccnc(N(C)Cc2cnn(C(C)C)c2)n1,z-score,[10],0.67 (inactive)
Cc1cccc2c(C(=O)N3CCN(C)C(=O)C3C)cc(-c3cnc(N)nc3)nc12 (stereo not drawn),z-score,[10],2.6 (inactive)
CCn1cc(CN(C(=O)c2cnc3ccccn3c2=O)C(C)C)cn1,z-score,[10],0.18 (inactive)
Cc1ccc2c(C(=O)N3CCCC3c3nc(C)no3)cc(-c3cnn(C)c3)nc2c1 (stereo not drawn),z-score,[10],-0.585 (inactive)
Cc1cc(NC(=O)Cn2ccc(-c3ccncc3)n2)n(-c2ccccn2)n1,z-score,[10],0.42 (inactive)
C1=CCC(CN2CCC(N3CCCC3)CC2)CC1 (stereo not drawn),z-score,[10],-0.58 (inactive)
CCCCc1cn(C2CCN(C(=O)C3CC3(CC)CC)CC2)nn1 (stereo not drawn),z-score,[10],0.39 (inactive)
Cn1cc(C(=O)N2CCc3[nH]nc(-c4ccccc4F)c3C2)c2ccccc21,z-score,[10],-0.945 (inactive)
CCOC(=O)c1cc(C)nc(N2CCCC(c3nc(C(C)C)no3)C2)n1 (stereo not drawn),z-score,[10],-0.54 (inactive)
CC(O)Cc1cn(CC2CCN(C(=O)C3CCCCCC3)CC2)nn1 (stereo not drawn),z-score,[10],-0.51 (inactive)
